Experimental data taken from ChEMBL document CHEMBL1961873, “Compounds: GSK PKIS; Assays: Nanosyn kinase panel” (2012).
Values joined by “and” are separate entries in the source; they are usually repeats but may differ in a detail not shown here. Identical values can stand only once.

Columns and labels:
[1] = molecular target: T1, Muscle, skeletal receptor tyrosine-protein kinase (Homo sapiens) (UniProt O15146); conditions: at 1 µM;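 further: reported value is the mean percent inhibition of MuSK kinase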
T1 sequence (whole entry): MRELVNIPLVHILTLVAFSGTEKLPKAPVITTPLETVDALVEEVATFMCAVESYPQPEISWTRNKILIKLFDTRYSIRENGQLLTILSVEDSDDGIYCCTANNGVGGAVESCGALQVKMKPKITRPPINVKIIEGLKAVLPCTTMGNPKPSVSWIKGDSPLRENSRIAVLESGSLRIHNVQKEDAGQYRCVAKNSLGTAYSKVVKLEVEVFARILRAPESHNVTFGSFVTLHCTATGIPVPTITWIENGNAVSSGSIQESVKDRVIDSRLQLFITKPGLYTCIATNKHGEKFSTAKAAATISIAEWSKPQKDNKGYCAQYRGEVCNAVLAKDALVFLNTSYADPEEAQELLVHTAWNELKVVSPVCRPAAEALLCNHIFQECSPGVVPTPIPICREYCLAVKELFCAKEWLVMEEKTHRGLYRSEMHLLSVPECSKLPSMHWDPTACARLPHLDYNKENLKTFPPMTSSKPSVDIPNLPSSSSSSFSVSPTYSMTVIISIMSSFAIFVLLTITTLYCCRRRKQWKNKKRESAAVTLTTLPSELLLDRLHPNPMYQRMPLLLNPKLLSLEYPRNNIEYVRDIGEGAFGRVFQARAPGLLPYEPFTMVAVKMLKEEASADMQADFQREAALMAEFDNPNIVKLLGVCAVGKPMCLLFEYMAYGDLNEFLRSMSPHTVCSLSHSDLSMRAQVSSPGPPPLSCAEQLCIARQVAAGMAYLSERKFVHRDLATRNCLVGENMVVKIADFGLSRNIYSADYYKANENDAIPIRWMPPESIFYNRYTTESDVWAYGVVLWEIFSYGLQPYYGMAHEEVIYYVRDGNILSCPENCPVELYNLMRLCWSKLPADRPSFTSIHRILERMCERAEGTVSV

[2] = molecular target: Platelet-derived growth factor receptor alpha (Homo sapiens) (UniProt P16234); conditions: at 0.1 µM
Sequence of Platelet-derived growth factor receptor alpha (Homo sapiens) (P16234 whole entry): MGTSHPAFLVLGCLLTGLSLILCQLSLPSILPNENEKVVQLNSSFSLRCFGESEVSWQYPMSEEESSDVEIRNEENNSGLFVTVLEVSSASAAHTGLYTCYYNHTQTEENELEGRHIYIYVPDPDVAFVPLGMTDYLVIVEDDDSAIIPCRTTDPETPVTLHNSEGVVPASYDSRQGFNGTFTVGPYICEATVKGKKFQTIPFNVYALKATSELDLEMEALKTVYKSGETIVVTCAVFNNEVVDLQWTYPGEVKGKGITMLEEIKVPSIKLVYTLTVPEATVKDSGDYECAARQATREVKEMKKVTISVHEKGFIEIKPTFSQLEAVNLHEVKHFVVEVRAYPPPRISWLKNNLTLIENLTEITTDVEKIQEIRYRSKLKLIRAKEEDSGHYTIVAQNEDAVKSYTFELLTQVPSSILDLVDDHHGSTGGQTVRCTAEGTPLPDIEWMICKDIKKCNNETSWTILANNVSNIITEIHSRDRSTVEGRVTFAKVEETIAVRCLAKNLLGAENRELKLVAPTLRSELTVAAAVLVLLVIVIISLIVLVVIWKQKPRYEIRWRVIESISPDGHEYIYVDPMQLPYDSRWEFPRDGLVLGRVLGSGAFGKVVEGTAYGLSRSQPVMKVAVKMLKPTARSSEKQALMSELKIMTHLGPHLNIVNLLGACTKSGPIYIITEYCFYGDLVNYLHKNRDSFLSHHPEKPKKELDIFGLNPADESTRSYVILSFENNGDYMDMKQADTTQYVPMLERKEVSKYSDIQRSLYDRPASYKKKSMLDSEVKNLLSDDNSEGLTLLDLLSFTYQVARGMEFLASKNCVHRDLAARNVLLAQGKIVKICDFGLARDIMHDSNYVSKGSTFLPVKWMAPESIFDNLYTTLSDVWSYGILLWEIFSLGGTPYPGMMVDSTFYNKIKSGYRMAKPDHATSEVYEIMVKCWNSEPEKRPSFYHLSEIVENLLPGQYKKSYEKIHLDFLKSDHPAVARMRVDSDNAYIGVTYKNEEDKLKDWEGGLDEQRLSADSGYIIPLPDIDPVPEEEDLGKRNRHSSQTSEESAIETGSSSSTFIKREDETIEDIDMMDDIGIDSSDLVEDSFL

[3] = molecular target: Platelet-derived growth factor receptor alpha (Homo sapiens) (UniProt P16234); conditions: at 1 µM
[4] = tested on: Platelet-derived growth factor receptor alpha (Homo sapiens), P16234 [D842V]; conditions: at 0.1 µM
Sequence of Platelet-derived growth factor receptor alpha (Homo sapiens), P16234 [D842V] (P16234 whole entry D842V): as the sequence (P16234 whole entry) above, with D842V counted along it

[5] = tested on: Platelet-derived growth factor receptor alpha (Homo sapiens), P16234 [D842V]; conditions: at 1 µM
[6] = tested on: Platelet-derived growth factor receptor alpha (Homo sapiens), P16234 [T674I]; conditions: at 0.1 µM
Sequence of Platelet-derived growth factor receptor alpha (Homo sapiens), P16234 [T674I] (P16234 whole entry T674I): as the sequence (P16234 whole entry) above, with T674I counted along it

[7] = tested on: Platelet-derived growth factor receptor alpha (Homo sapiens), P16234 [T674I]; conditions: at 1 µM
[8] = tested on: Platelet-derived growth factor receptor alpha (Homo sapiens), P16234 [V561D]; conditions: at 0.1 µM
Sequence of Platelet-derived growth factor receptor alpha (Homo sapiens), P16234 [V561D] (P16234 whole entry V561D): as the sequence (P16234 whole entry) above, with V561D counted along it

[9] = tested on: Platelet-derived growth factor receptor alpha (Homo sapiens), P16234 [V561D]; conditions: at 1 µM
[10] = molecular target: Platelet-derived growth factor receptor beta (Homo sapiens) (UniProt P09619); conditions: at 0.1 µM;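 further: reported value is the mean percent inhibition of the kinase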
Sequence of Platelet-derived growth factor receptor beta (Homo sapiens) (P09619 whole entry): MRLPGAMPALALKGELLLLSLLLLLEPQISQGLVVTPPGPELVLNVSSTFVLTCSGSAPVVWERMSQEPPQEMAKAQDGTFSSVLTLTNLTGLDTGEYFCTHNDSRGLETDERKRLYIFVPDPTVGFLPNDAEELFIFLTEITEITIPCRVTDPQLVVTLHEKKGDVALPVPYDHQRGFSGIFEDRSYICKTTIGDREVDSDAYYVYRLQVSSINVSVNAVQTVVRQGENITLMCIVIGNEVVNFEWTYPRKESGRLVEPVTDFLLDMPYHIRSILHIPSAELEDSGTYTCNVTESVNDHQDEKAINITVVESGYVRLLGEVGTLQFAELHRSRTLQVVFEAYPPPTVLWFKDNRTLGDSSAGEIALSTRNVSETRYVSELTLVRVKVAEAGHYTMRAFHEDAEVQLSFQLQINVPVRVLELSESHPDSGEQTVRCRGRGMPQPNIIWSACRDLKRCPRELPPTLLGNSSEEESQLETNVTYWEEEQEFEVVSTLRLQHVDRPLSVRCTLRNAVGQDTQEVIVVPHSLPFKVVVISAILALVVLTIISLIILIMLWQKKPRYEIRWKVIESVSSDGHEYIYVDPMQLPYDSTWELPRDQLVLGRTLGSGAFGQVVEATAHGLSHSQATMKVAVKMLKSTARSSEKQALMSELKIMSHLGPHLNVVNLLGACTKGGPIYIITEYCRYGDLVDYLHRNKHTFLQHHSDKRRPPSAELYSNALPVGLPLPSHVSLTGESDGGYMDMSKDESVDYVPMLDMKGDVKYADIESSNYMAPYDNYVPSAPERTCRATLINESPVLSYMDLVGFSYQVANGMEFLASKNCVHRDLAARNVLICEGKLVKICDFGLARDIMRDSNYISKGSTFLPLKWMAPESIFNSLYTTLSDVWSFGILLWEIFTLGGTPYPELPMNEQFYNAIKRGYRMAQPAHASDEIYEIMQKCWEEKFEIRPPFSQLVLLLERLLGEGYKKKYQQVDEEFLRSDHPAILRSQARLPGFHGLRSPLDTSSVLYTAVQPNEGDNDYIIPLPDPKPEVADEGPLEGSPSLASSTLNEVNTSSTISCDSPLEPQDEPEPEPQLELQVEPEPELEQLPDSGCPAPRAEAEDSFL

SMILES	inhibition [1]	inhibition [2]	inhibition [3]	inhibition [4]	inhibition [5]	inhibition [6]	inhibition [7]	inhibition [8]	inhibition [9]	inhibition [10]
Nc1nonc1-c1nc2cnccc2n1C1CC1	8.16% and 1.56%	15.3% and 5.54%	18.8% and 15.6%	4.39% and 4.32%	16.4% and 18.7%	6.49% and 5.23%	20.2% and 20.4%	4.47% and 2.61%	14% and 12.1%	10.2% and 2.99%
O=C(O[C@H]1CN[C@H](C#Cc2cc3ncnc(Nc4ccc5c(cnn5Cc5ccccc5)c4)c3s2)C1)N1CCOCC1	-0.19%	2.17%	8.81%	2.71%	3.09%	-0.12%	2.78%	2.22%	2.22%	2.18%
c1cnn2ncc(-c3ccnc(NCCCN4CCOCC4)n3)c2c1	0.6%	5.5%	6.66%	0.88%	3.59%	3.47%	5.82%	3.16%	2.82%	0.52%
CNC(=O)c1sc(-n2cnc3cc(OC)c(OC)cc32)cc1OCc1ccccc1C(F)(F)F	2.82%	17.2%	59.7%	3.81%	28%	4.17%	9.43%	7.81%	44.8%	9.81%
CN(C)CCNC(=O)Nc1ccc(N(C)c2ccnc(Nc3ccc(CS(C)(=O)=O)cc3)n2)cc1	10.1%	19.4%	54%	9.49%	36.1%	9.77%	42.5%	39.2%	67.4%	28.4%
Nc1ncnc2occ(-c3ccc(NC(=O)Nc4cc(C(F)(F)F)ccc4F)cc3)c12	94.1% and 97.6%	80.4% and 68.5%	93.4% and 90.3%	17% and 8.08%		75.6% and 72.8%	97.9% and 83%	88.8% and 81.8%	97.9% and 96.5%	48.5% and 28.9%
CCOc1ccc2c(-c3ccnc(Nc4cc(OC)cc(C(F)(F)F)c4)n3)cnn2n1	5.37%	6.45%	30%	2.97%	18.4%	2.28%	8.05%	6.9%	33.4%	7.05%
CC1(C)CC(n2cnc(-c3ccc(F)cc3)c2-c2ccnc(N)n2)CC(C)(C)N1	5.42%	3.29%	5.34%	1.19%	0.18%	2.4%	4.71%	-0.6%	3.08%	5.64%
CNC(=O)c1cncc(/C=C/c2ccccc2C)c1	3.97%	11.8%	17.8%	3.85%	5.79%	4.91%	5.69%	4.75%	17%	6.6%
Cc1nnc(-c2cccc(-c3ccc(C(=O)NCC4CC4)cc3)c2)o1	6.37%	13.9%	15.2%	2.78%	5.47%	6.98%	11.6%	4.66%	3.3%	5.4%
OCCCNc1nccc(-c2c(-c3ccc(F)cc3)nn3cc(C(F)(F)F)ccc23)n1	6.98%	10.9%	15.3%	2.53%	5.03%	4.67%	6.04%	0.23%	6.06%	6.16%
COC(=O)Nc1nc2cc(Oc3ccc(NC(=O)Nc4ccccc4)cc3)ccc2[nH]1	2.88%	38.5%	66.6%	0.57%	5.23%	53%	93.9%	62.7%	84.8%	7.12%
Cc1c2ccc(N(C)c3ccnc(Nc4cccc(S(N)(=O)=O)c4)n3)cc2nn1C	5.12%	63.5%	86.5%	13.9%	57.9%	77%	96.5%	71.5%	92.5%	53.9%
COc1ccc(-c2nn3ncccc3c2-c2ccnc(Nc3ccc(F)c(F)c3)n2)cc1	3.15%	14.7%	17.7%		8.96%	10.3%	11.2%	7.34%	11.3%	9.04%
CCn1c(-c2nonc2N)nc2cncc(C(=O)NCCNC)c21	-0.23%	5.61%	14.2%	4.53%	7.01%	3.41%	11.4%	3.13%	5.82%	16.2%
CN1CCC(C(=O)Nc2n[nH]c3nc(-c4ccc(O)cc4)c(Br)cc23)CC1	9.34% and 7.11%	5.64% and 6.91%	27.9% and 21.1%	2.54% and 0.22%	16.3% and 9.77%	5.57% and 1.83%	9.37% and 7.73%	5.98% and 2.37%	19.9% and 16.1%	7.32% and 7.22%
